A selection: hits, their analogues and other compounds. The true share with any hit is near 1.7%.
TRHR agonist = qHTS for Small Molecule Agonists and Allosteric Enhancers of Human TRH Receptor: Primary Screen for Agonists | actives 0.18% (n = 360,000) | TRHR cells, calcium flux fluo-8, FDSS agonist mode | activation, % at 2 µM | Thyrotropin-releasing hormone receptor (Homo sapiens), P34981; in the data active = activation above about 30%; also: 0% is about no effect
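Read-out: compound-evoked intracellular calcium rise in TRHR cells, fluo-8 dye, kinetic FDSS fluorescence at 1 s/cycle following a 10-cycle baseline. Cells cultured overnight before dye loading (30 min–1.5 h, RT).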
hERG WT inh = qHTS for Inhibitors of KCHN2 3.1: Wildtype qHTS. Voltage-gated inwardly rectifying potassium channel KCNH2 (Homo sapiens), Q12809. U2OS, BacMam KCNH2, thallium flux FluxOr; stronger effect = lower value. activity change, % at 1.84 µM. actives 0.37% (n = 340,000). AID 720551, 2013;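 active = maximum activity change below -70%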; also: % is scaled to controls: 0 for no effect and ±100 for the full control effect
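U2OS cells transduced with wild-type KCNH2 virus are loaded with FluxOr dye for 45 min, and thallium flux is measured in kinetic reads before and after stimulation buffer. Rate constants are normalized to DMSO controls.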
KCNH2 3.1 inh = qHTS for Inhibitors of KCHN2 3.1: Mutant qHTS; activity change, % (tested at about 1.8 µM); AID 720553, 2013; U2OS KCNH2 3.1, thallium flux FluxOr; stronger effect = lower value; actives 0.95% (n = 340,000); Potassium voltage-gated channel subfamily H member 2, brain isoform KCNH2 3.1 (human);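 active = maximum activity change below -70%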;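 also: thallium influx rate constant from kinetic fluorescence after stimulation buffer; % is scaled to controls: 0 for no effect and ±100 for the full control effect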
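Thallium flux via FluxOr fluorescence (Red40 quencher, 45 min loading) in U2OS cells virally expressing the KCNH2 3.1 isoform (1.77 x 10^8 /mL virus, overnight at 37 C). Rate constants from 2-min kinetic reads post-stimulation, normalised to positive and negative controls.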
TRPML1 blocker = qHTS for Inhibitors of the Human Mucolipin Transient Receptor Potential 1 (TRPML1). Mucolipin-1 (Homo sapiens), Q9GZU1. TRPML1-inducible cells, Ca2+ dye fluorescence, FDSS; stronger effect = lower value; inhibition of EC80 agonist-evoked calcium signal. activity change, negative = inhibition, % (concentration not given with the values). actives 0.02% (n = 390,000). AID 624415, 2012; in the data active = activity change below about -50%;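 also: stimulus is agonist 54-4 at its EC80 concentration; % is scaled to controls: 0 for no effect and ±100 for the full control effect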
Target sequence (Q9GZU1 whole entry, looked up): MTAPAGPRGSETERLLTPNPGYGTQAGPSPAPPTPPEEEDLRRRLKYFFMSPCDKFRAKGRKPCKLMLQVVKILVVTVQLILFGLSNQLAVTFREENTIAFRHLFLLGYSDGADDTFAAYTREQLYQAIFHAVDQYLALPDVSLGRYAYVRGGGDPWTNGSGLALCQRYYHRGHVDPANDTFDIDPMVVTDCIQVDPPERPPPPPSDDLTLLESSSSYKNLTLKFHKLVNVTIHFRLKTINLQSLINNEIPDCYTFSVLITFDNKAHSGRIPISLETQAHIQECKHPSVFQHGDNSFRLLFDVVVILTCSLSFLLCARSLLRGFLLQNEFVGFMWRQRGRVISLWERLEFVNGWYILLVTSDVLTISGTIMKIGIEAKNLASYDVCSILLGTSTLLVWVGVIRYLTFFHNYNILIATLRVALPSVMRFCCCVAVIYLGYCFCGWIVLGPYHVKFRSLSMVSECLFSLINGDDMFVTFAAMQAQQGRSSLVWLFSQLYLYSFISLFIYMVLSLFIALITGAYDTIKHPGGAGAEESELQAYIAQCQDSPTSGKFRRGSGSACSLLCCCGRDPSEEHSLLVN
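Tet-induced TRPML1-DL cells loaded with Ca8 no-wash calcium dye were read kinetically on FDSS. Compound addition was followed by EC80 agonist 54-4 (4 uM final); inhibition was read over 110 s.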
TRPML1 ag = qHTS for Agonists of the Human Mucolipin Transient Receptor Potential 1 (TRPML1); Mucolipin-1 (Homo sapiens), Q9GZU1; TRPML1-expressing cells, Ca2+ dye fluorescence, FDSS; activation, % (no concentration beside the values); actives 0.12% (n = 410,000); in the data active = activation above about 50%; also: 0% is about no effect
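TRPML1-DL cells, Tet-induced overnight (~16 h, 37 degrees C), loaded 45-90 min at room temperature with Ca8 no-wash calcium dye plus quencher. FDSS fluorescence: 10 s baseline, compound pin-transfer, 110 s agonist read, then EC80 54-4 (4uM final) and 110 s antagonist read.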
TRHR enhancer = qHTS for Small Molecule Agonists and Allosteric Enhancers of Human TRH Receptor: Primary Screen for Enhancers; Thyrotropin-releasing hormone receptor (Homo sapiens), P34981; enhancement, % at 2 µM; TRHR cells, fluo-8 calcium fluorescence, EC20 TRH enhancement; actives 0.66% (n = 360,000); AID 493056, 2011; in the data active = enhancement above about 30%; also: 0% is about no effect
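Enhancer read-out: after compound pinning and an initial kinetic agonist-mode read, an EC20 of TRH (10 nM final) was injected and fluo-8 calcium signal (Ex 480/Em 530) followed at 1 s/cycle for 100 cycles in TRHR-expressing cells.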
* hit, by the source's call; ? = inconclusive; . = no result shown.

SMILES | TRHR agonist | hERG WT inh | KCNH2 3.1 inh | TRPML1 blocker | TRPML1 ag | TRHR enhancer
N#C/C(=C/c1ccc(N2CCOCC2)o1)C(=O)Nc1ccccc1 | 90.2* | -8.6 | -9.4 | -17.0 | 82.9* | 10.2
Cc1ccc[n+](CC(=O)Nc2c(Cl)cc(Cl)cc2Cl)c1 | -0.6 | 28.3 | 0.2 | -9.8 | -0.4 | 0.3
OC(COC(c1ccccc1)c1ccccc1)CN1CCc2ccccc2C1 (centres undefined) | 0.2 | ? | ? | 38.7 | -0.1 | 2.1
O=C1CC(N(CCc2ccccc2)C(=S)Nc2ccccc2)C(=O)N1c1ccccc1 (centres undefined) | 0.9 | -0.2 | 16.0 | 43.0 | 2.8 | 4.2
CCOc1ccccc1NC(=O)CN(c1ccc(OC)c(OC)c1)S(=O)(=O)c1ccc(C)cc1 | . | -10.2 | -108.1* | 7.8 | -1.1 | .
CCCN1CCC(N2CCN(c3ccc([N+](=O)[O-])cc3)CC2)CC1 | 0.1 | -41.5 | -78.7* | . | . | -8.5
COc1cccc(CC(O)CC2c3c(cc4c(c3OC)OCO4)CCN2C)c1 (centres undefined) | . | 33.9 | -70.7* | 7.1 | 0.1 | .
O=C1CC(N(CCc2ccccc2)C(=S)Nc2ccccc2)C(=O)N1c1ccc(F)cc1 (centres undefined) | 0.5 | -1.8 | -79.8* | -10.3 | 1.1 | -1.0
CCN(CC)CCCN(Cc1cc2cc3c(cc2[nH]c1=O)OCCO3)C(=O)Nc1ccc(F)cc1 | -0.8 | 4.1 | -18.1 | 1.0 | -0.5 | 32.0*
CC(C)(C)CC(C)(C)N=C1Nc2ccc(Cl)cc2NC12C[C@H]1CCC(=O)N3CC[C@@H](C2)[C@@H]13 (some centres undefined) | . | . | . | . | -0.6 | .
CNC(=O)C1(C(F)(F)F)C/C(=C\Cc2ccccc2)CCCO1 (centres undefined) | . | . | . | -6.8 | 1.1 | .
COc1ccc(C)cc1NC(=O)CN1CCN(C/C=C/c2ccccc2)CC1 | -0.9 | -98.0* | -102.3* | -16.2 | 2.5 | 3.3
Cc1ccc2[nH]c(O)c(N=NC(N)=S)c2c1 | 0.1 | 0.0 | -2.8 | -6.3 | -0.6 | -7.2
CC(=O)N1CCc2cc(S(=O)(=O)NC(CC(C)C)C(=O)NCCc3ccc(C)cc3)ccc21 (centres undefined) | -0.4 | . | . | -11.7 | -1.3 | -5.7
CCOC(=O)N1CCC(N(CCOC)C(=S)Nc2cccc(SC)c2)CC1 | -0.2 | 2.8 | -0.3 | 0.0 | -0.7 | -4.5
COc1cc(CN2CCC(n3nccc3NC(=O)CCCc3ccccc3)CC2)ccc1F | -0.4 | -34.6 | -95.5* | -2.7 | 6.1 | -7.7
Cc1cc2c(s1)c1cnn(Cc3c(F)c(F)c(C(F)(F)F)c(F)c3F)c(=O)c1n2C | -0.1 | . | . | . | . | 1.5
Cc1cc(OCc2cc(C(=O)NCCN3CCCCC3CO)no2)cc(C)c1Cl (centres undefined) | 5.1 | -26.3 | -3.9 | 8.2 | 0.6 | -3.5
CC1CCN(S(=O)(=O)c2ccc3ncn(CC(=O)Nc4ccccc4C(F)(F)F)c(=O)c3c2)CC1 | -0.7 | . | . | 5.1 | 0.2 | -10.2
NC(=O)c1ccsc1NC(=O)COC(=O)c1cc(Cl)ccc1O | -0.1 | -4.3 | 6.7 | 17.9 | -0.5 | -5.9
CCOCC(=O)N1CCN(c2ccc([N+](=O)[O-])cc2)CC1 | 0.1 | -95.5* | -73.2* | -14.9 | 0.0 | 0.5
N#Cc1cccc(NC(=O)CN2C(=O)NC(Cc3ccccc3)C2=O)c1 (centres undefined) | 0.5 | -2.3 | 14.2 | -2.6 | 0.6 | -0.1
COc1ccc(C(=O)C2CCCN(Cc3cccn3-c3ccccn3)C2)c(OC)c1 (centres undefined) | 0.7 | -48.0 | -91.0* | 7.9 | 0.3 | -0.4
O=C(NC1CC(=O)N(c2cccc(F)c2)C1)C1CC1 (centres undefined) | 0.2 | . | . | -24.3 | 0.8 | 11.8
Cn1c(N2CCN(C(=O)NCc3ccccc3)CC2)nc2ccccc21 | -0.4 | 5.8 | -12.5 | 8.7 | 0.5 | -12.0
SMILES | TRHR agonist | hERG WT inh | KCNH2 3.1 inh | TRPML1 blocker | TRPML1 ag | TRHR enhancer
O=C(CCCC(=O)N1CCN(c2ccc([N+](=O)[O-])cc2)CC1)c1ccccc1 | -0.3 | -88.4* | -95.4* | 4.7 | 2.5 | -2.5
CC1CN(c2ccc(NC(=O)c3ccco3)cc2C(=O)O)CC(C)O1 (centres undefined) | 0.4 | -2.0 | 0.5 | -19.2 | -0.1 | 30.1*
CCc1ccc(NC(=O)c2sc3nc4n(c(=O)c3c2C)CCC4)cc1 | 0.0 | 7.9 | -90.6* | 3.3 | 0.5 | 11.8
CN1CCN(C(=O)C(=O)Nc2c3c(nn2-c2ccc(F)cc2)CSC3)CC1 | 0.0 | . | . | -6.8 | 0.4 | 1.9
Cc1ccc(-c2nnn(C/C(N)=N/O)n2)cc1 | 3.9 | -8.9 | -2.1 | -7.4 | -0.4 | 35.8*
Cc1ccc(C)c(S(=O)(=O)N2CCN(C(C(=O)Nc3ccc(F)cc3)c3ccccc3)CC2)c1 (centres undefined) | 0.7 | 5.7 | -85.7* | -6.9 | 1.6 | -7.5
Cc1cc(/C=C2\SC(=S)N(Cc3ccco3)C2=O)c(C)n1-c1ccccc1 | 10.4 | -81.0* | -22.6 | -11.1 | 8.3 | 6.3
Cc1ccc(-n2cccn2)c(CN2CCC(CO)(CCc3ccccc3)CC2)c1 | 0.5 | -35.0 | -96.3* | 8.7 | 0.3 | -4.8
COc1ccc2oc(C(=O)OCC(=O)N3C(C)CCCC3C)c(C)c2c1 (centres undefined) | -0.3 | 0.5 | -10.7 | 48.9 | 0.6 | 32.9*
CCN(c1ccc(NC(=O)CSCc2c(C)noc2C)cc1)C(C)C | -3.1 | -6.0 | -13.1 | 5.6 | -0.5 | 3.9
COc1ccccc1NC(=O)COC(=O)C1C2CC3OC(=O)C1C3C2 (centres undefined) | -1.5 | 7.2 | -6.1 | -3.0 | -0.3 | -0.6
CC(Sc1nc2ccccc2[nH]1)C(=O)O (centres undefined) | -1.8 | 9.8 | -4.0 | -4.7 | -1.3 | 5.3
CN(C)S(=O)(=O)c1cc(NC(=O)COC(=O)CC2Sc3ccccc3NC2=O)ccc1Cl (centres undefined) | . | -4.1 | -9.4 | 38.7 | 1.8 | .
Cc1ccc(-n2[nH]c(C)c(/C=N/NC(=O)c3ccc([N+](=O)[O-])cc3)c2=O)c(C)c1 | -0.2 | . | . | . | . | 50.2*
Cn1nnnc1SCCCNCc1ccc(-c2ccc(F)c(Cl)c2)o1 | 0.8 | . | . | -0.6 | -0.5 | 0.0
O=C(C1CCCN(S(=O)(=O)c2cccs2)C1)N1CCN(c2ccccc2F)CC1 (centres undefined) | -0.3 | . | . | 0.8 | -0.2 | -5.5
CN(C)CCN(Cc1ccco1)S(=O)(=O)c1csc(C(N)=O)c1 | 0.8 | 3.4 | 4.9 | 19.6 | -0.5 | 2.6
